This is an account of results in PubChem BioAssay (Tox21).

The nature of experiment [1]: qHTS assay to identify small molecule agonists of the constitutive androstane receptor (CAR) signaling pathway - cell viability counter screen (AID 1224836). Note: nearly all actives have a fitted effect of over 45% in size. An outline of the steps: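 Double-stable HepG2 hepatoma cells (hCAR plus CYP2B6-2.2kb) are treated for 23 h at 37 C with test compounds in 15-point concentration series. PK11195 at 0.75 uM final is co-added. Cell viability is quantified by CellTiter-Fluor.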
On the technique in general: Quantitative high-throughput screening tests each substance at several concentrations.

Experiment [2] is described as follows: qHTS assay to identify small molecule antagonists of the constitutive androstane receptor (CAR) signaling pathway - cell viability counter screen (AID 1224837). Note: nearly all actives have a fitted effect of over 45% in size. An outline of the steps: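 Read-out: CellTiter-Fluor fluorescence after 23 hr at 37 C/5% CO2. Cells: HepG2 double-stable for hCAR and CYP2B6-2.2kb. Compounds tested at 15 concentrations in the presence of CITCO, final concentration 50 nM.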

Experiment [3] deals with Nuclear receptor subfamily 1 group I member 3 (Homo sapiens) (UniProt Q14994). The experiment can be described thus: qHTS assay to identify small molecule antagonists of the constitutive androstane receptor (CAR) signaling pathway (AID 1224838).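 Note: HepG2 cells stably expressing hCAR with CYP2B6 luciferase reporter stimulated by CITCO; nearly all actives have a fitted effect of over 40% in size.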 Put shortly: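 Read-out: ONE-Glo luciferase luminescence after 30 min at room temperature. HepG2-CYP2B6-hCAR double-stable cells, compounds in 15-point titration plus 50 nM CITCO final, 24 h at 37 C/5% CO2.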

Experiment [4] shares this target. The experiment can be described thus: qHTS assay to identify small molecule agonists of the constitutive androstane receptor (CAR) signaling pathway (AID 1224839).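 For activation: HepG2 cells stably carrying human CAR and a CYP2B6 luciferase reporter.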 Note: nearly all actives have a fitted effect of over 15% in size. Note: potency is the fitted concentration of half-maximal effect. Put shortly: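 Readout: firefly luciferase luminescence via ONE-Glo. System: HepG2 double-stable for hCAR and CYP2B6-2.2kb. Conditions: 15-point compound titration, PK11195 at 0.75 uM final, 24 h incubation.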

Experiment [5] can be described thus: qHTS assay to identify small molecule antagonists of the estrogen related receptor signaling pathway with the pleiotropic PPARgamma coactivator (PGC) from Tox21 10K library - cell viability counter screen (AID 1224840; active = well fitted cell-killing curve with a large enough effect in the repeat runs, not every such curve was filed as active; note: nearly all actives have a fitted effect of over 40% in size). An outline of the steps:
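Fluorescence read-out of CellTiter-Fluor viability reagent, added after cells had been exposed to compound in DMSO for 17.5 h at 37 C; 30 min development at 37 C/5% CO2. Cells: PGC/ERR line, 2,000/well.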

Experiment [6] concerns the target Thyrotropin receptor (Homo sapiens) (UniProt P16473). The experiment can be described thus: qHTS assay to identify small molecule agonists of the thyroid stimulating hormone receptor (TSHR) signaling pathway (AID 1224843; calls by dose curve; note: nearly all actives have a fitted effect of over 45% in size; note: potency is the fitted concentration of half-maximal effect). An outline of the steps:
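Using 15 concentrations per compound in triplicate, cAMP production was monitored in TSHR-HEK293 cells after 30 min compound incubation at RT; HTRF reagents followed, with fluorescence intensity recorded after 1 h.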

The nature of experiment [7]: qHTS assay to identify small molecule agonists of the hypoxia (HIF-1) signaling pathway - cell viability counter screen (AID 1224844; calls by dose curve; note: nearly all actives have a fitted effect of over 50% in size). Put shortly:
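CellTiter-Glo luminescence read-out, 30 min RT, taken in the same wells as the beta-lactamase HRE reporter assay; HRE-bla ME-180 cells, 0.5% dialyzed FBS, 17 hr compound treatment at 37C, 5% CO2.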

Experiment [8] in a line: qHTS assay to identify small molecule agonists of H2AX (AID 1224845; active = well fitted activation curve with a large enough effect in the signal ratio in the repeat runs, not every such curve was filed as active; the % refers to the signal ratio). An outline of the steps: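 Wild-type CHO-K1 cells plated overnight, then exposed 3 hr at 37C to compounds at 15 concentrations (0.76% DMSO). Lysed, then HTRF anti-pH2AX(S139)-cryptate/anti-H2AX-d2 detection after 24 hr at room temperature; emissions 665 and 620 nm.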
The nature of experiment [9]: qHTS assay to identify small molecule agonists of H2AX - cell viability counter screen (AID 1224847; calls by dose curve; note: top concentration of the series differs between compounds; nearly all actives have a fitted effect of over 30% in size). An outline of the steps:
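For this counter screen, overnight-attached CHO-K1 cells received test compounds (15 concentrations, 0.76% DMSO final); 3 hr later at 37C, CellTiter-Glo reagent was added and luminescence recorded after 30 min at room temperature.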

Experiment [10] is described as follows: qHTS RealTime-Glo MT Cell Viability Assay in HepG2 cells - 24 hour (AID 1224867). Note: nearly all actives have a fitted effect of over 50% in size. Put shortly:
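Cells + NanoLuc/prosubstrate dispensed (600 cells/well) → 5 h at 37 C/5% CO2 → compounds in DMSO transferred → 40 h incubation at 37 C, luminescence read at 0, 8, 16, 24, 32, 40 h.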

A short description of experiment [11]: A CellTox Green Cytotoxicity Assay to monitor cytotoxicity in HEK293 cells - 0 hour (AID 1224869). Note: nearly all actives have a fitted effect of over 50% in size. Put shortly: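 Read-out: fluorescence of a cell-impermeant cyanine dye staining DNA of dead cells, proportional to cytotoxicity. HEK293, 600 cells/well with reagent, compound (23 nL DMSO) added after 5 h; reads at 0, 8, 16, 24, 32, 40 h.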
The nature of experiment [12]: qHTS RealTime-Glo MT Cell Viability Assay in HepG2 cells - 40 hour (AID 1224870). Note: nearly all actives have a fitted effect of over 50% in size. An outline of the steps: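 HepG2 cells mixed with RealTime-Glo MT reagents (NanoLuc plus cell-permeant prosubstrate) were seeded at 600 cells/well, incubated 5 h at 37 C/5% CO2, then pinned with compounds in DMSO; nonlytic luminescence tracked viability during 40 h treatment.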
In experiment [13] the target is Luciferin 4-monooxygenase (Photinus pyralis) (UniProt P08659). The experiment can be described thus: qHTS assay to identify small molecule inhibitors of firefly luciferase (AID 1224835). Note: nearly all actives have a fitted effect of over 25% in size. Put shortly:
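Quantitative HTS format; KM concentrations of both substrates. Purified P. pyralis FLuc activity quantified from luminescence images.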

Experiment [14] in a line: qHTS assay to identify small molecule antagonists of the estrogen related receptor signaling pathway with the pleiotropic PPARgamma coactivator (PGC) from Tox21 10K library (AID 1224841; call rule not given here). Put shortly: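 Luminescence read-out (One-Glo luciferase reagent, 30 min at room temperature) from PGC/ERR cells exposed to DMSO-dissolved test compounds for 18 h at 37 C; cells, 2,000 per well, had been preincubated 6 h before compound transfer.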

Experiment [15] in a line: qHTS assay to identify small molecule agonists of the estrogen related receptor signaling pathway with the pleiotropic PPARgamma coactivator (PGC) from Tox21 10K library (AID 1224842). Note: nearly all actives have a fitted effect of over 15% in size. Put shortly: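 PGC/ERR reporter cells (NTP line) were seeded 2,000 per well, rested 6 h at 37 C/5% CO2, then pin-dosed with compounds in DMSO for 18 h at 37 C; luciferase read by One-Glo luminescence after 30 min at room temperature.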

Experiment [16] is described as follows: qHTS assay to identify small molecule agonists of the hypoxia (HIF-1) signaling pathway (AID 1224846; active = well fitted activation curve with a large enough effect in the signal ratio in the repeat runs, not every such curve was filed as active; the % refers to the signal ratio). An outline of the steps: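 Beta-lactamase FRET read-out (CCF4-AM substrate) from ME-180 cells carrying an HRE-driven bla reporter, after 17 hrs compound exposure at 37C/5% CO2. Cells were seeded at 2,000 per well in 0.5% dialyzed FBS medium and preincubated 5 hrs.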

Experiment [17] in a line: qHTS assay to identify small molecule agonists of the estrogen related receptor (ERR) signaling pathway from Tox21 library (AID 1224849; calls by dose curve; note: nearly all actives have a fitted effect of over 15% in size). The conditions noted are these: ERR reporter cell line, ONE-Glo luciferase, 18 h; at 92.4 µM (top of the series) unless noted. Put shortly:
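Luminescence readout (ONE-Glo, 30 min RT) after 18 h compound exposure at 37 C of NTP-supplied ERR reporter cells; cells were plated 6 h before compound addition by pin tool.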

Experiment [18] can be described thus: qHTS RealTime-Glo MT Cell Viability Assay in HEK293 cells - 32 hour (AID 1224868). An outline of the steps: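 Tox21 10K qHTS, HEK293, 600 cells/well, RealTime-Glo reagent co-dispensed with cells; 5 h preincubation, compound by pintool, 37 C, luminescence at 0–40 h.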

Values without a mark were called inactive. Records with an inconclusive call do not appear. Active and inactive are the calls of the source. Unless noted, calls come from the whole dose curve; as a rule, active = well fitted curve in the direction sought with a large enough effect in the repeat runs; inconclusive = weak or mixed curves; inactive = no such curve, though single readings can be large; an effect the other way counts as inactive or inconclusive.
% is set by controls: 0 for no effect and ±100 for the full control effect.

Sequence of Thyrotropin receptor (Homo sapiens) (P16473 whole entry, looked up): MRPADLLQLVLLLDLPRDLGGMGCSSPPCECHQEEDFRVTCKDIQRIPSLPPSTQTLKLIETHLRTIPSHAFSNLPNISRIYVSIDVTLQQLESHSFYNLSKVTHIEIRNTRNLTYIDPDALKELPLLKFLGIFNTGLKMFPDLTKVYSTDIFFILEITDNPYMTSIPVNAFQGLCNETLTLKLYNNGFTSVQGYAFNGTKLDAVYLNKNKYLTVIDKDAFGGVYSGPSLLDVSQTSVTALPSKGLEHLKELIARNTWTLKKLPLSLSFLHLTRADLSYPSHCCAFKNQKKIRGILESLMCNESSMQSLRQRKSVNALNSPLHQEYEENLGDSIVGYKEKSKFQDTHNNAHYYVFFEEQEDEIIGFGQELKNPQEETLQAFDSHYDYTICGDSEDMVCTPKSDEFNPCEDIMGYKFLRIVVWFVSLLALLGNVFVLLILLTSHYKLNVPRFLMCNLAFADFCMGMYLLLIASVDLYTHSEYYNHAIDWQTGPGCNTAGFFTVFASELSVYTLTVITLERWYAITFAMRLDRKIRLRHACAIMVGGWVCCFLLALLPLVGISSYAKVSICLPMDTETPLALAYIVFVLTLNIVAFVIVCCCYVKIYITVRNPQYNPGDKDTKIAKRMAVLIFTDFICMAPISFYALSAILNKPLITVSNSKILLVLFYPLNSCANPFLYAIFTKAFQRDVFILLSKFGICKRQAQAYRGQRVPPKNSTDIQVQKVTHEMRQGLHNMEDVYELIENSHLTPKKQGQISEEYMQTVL
Sequence of Luciferin 4-monooxygenase (Photinus pyralis) (P08659 whole entry, looked up): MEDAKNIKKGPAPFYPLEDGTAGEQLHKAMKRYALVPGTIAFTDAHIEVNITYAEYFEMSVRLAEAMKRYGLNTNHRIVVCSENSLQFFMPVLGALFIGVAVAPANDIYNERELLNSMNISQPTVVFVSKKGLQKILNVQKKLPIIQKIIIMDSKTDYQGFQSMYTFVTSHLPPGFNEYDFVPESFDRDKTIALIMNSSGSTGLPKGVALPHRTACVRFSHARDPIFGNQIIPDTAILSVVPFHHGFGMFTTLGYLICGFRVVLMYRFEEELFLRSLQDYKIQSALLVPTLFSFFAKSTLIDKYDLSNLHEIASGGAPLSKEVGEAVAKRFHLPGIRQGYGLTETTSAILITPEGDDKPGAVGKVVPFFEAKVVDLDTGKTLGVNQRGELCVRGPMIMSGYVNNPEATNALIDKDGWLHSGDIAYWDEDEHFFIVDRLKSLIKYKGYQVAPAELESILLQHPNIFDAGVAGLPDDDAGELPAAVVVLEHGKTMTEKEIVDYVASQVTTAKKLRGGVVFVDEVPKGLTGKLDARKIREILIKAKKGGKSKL
Sequence of Nuclear receptor subfamily 1 group I member 3 (Homo sapiens) (Q14994 whole entry, looked up): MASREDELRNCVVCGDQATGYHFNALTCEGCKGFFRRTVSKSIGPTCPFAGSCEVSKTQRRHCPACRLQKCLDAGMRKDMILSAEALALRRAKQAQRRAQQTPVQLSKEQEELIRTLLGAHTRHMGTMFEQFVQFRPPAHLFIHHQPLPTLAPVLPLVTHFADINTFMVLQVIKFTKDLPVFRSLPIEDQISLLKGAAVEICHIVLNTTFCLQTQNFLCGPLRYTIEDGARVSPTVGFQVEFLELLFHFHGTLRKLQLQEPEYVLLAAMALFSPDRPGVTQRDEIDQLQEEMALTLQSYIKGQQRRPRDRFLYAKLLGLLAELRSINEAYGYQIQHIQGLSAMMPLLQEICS

Regarding `O=C(CCCN1CCC(n2c(=O)[nH]c3ccccc32)CC1)c1ccc(F)cc1`, the Potency entry in [1], in experiment [2], in experiment [3], in [4], in experiment [5] and in experiment [6] was “inactive” throughout. In addition, the Potency result in experiment [7], in [8], in [9], in [10], in [11] and in experiment [12] was “inactive” throughout.

As to `Nc1c(Br)cc([N+](=O)[O-])cc1[N+](=O)[O-]`, the Potency result in experiment [13], in experiment [1], in experiment [3], in experiment [5], in experiment [14] and in experiment [6] was “inactive” in each case. The Potency result in experiment [7], in experiment [8], in [10], in experiment [18], in experiment [11] and in experiment [12] was “inactive” in each case. Moreover, the outcome in experiment [15] and in experiment [16] was inactive. The activity change, positive = activation in experiment [17] is -26.5%.

On to `CC(C)(C)NCC(O)c1cc(Cl)c(N)c(Cl)c1` (stereo unspecified), for which the Potency entry in [13], in experiment [5], in [14], in experiment [7], in experiment [8] and in experiment [9] was “inactive” each time. Moreover, the Potency entry in experiment [10], in [11] and in experiment [12] was “inactive” in each case. Besides, the result in [15] and in experiment [16] was inactive. Moreover, the Potency in experiment [6] was 0.0021 µM (active). Besides, the activity change, positive = activation in experiment [17] is 6.3% [at 42.5 µM].

For `CC(CC(C#N)(c1ccccc1)c1ccccc1)N(C)C` (stereo unspecified), the Potency result in experiment [13], in [2], in experiment [3], in [5], in experiment [6] and in [8] was “inactive” in each case. The Potency result in [9], in experiment [10], in experiment [11] and in experiment [12] was “inactive” throughout. The Potency in experiment [4] is 27.2 µM (active).

Turning to `Nc1cc2c3c(c1)C(c1ccccc1)=N[C@@H](NC(=O)c1cccnc1)C(=O)N3CC2`, the Potency result in [1], in [2], in experiment [3], in experiment [4], in [5] and in experiment [6] was “inactive” throughout. The Potency entry in experiment [7], in experiment [8], in experiment [9], in experiment [10], in experiment [18] and in experiment [11] was “inactive” each time. The Potency entry in experiment [12] was “inactive”. In addition, in [16], the molecule was classed as inactive.

With `COc1ccc2c(c1OC)CN1CCc3cc4c(cc3C1C2)OCO4` (stereo unspecified), the Potency result in [1], in experiment [2], in [5], in experiment [6], in [7] and in experiment [8] was “inactive” each time. Moreover, the Potency entry in experiment [10], in experiment [11] and in [12] was “inactive” in each case.

Take `COc1cc(OC)nc(Oc2cccc(Oc3nc(OC)cc(OC)n3)c2C(=O)O)n1`: the Potency entry in experiment [13], in experiment [1], in experiment [2], in experiment [3], in experiment [4] and in [5] was “inactive” throughout. For the same molecule, the Potency result in [7], in [8], in [10], in experiment [18], in [11] and in [12] was “inactive” in each case. For the same molecule, the molecule was called inactive in experiment [16].

In the case of `O=C(O)c1ccc2[nH]cc(CCCCN3CC=C(c4ccccc4)CC3)c2c1`, the Potency entry in experiment [1], in [2], in [3], in [4], in experiment [5] and in experiment [6] was “inactive” throughout. The Potency result in experiment [7], in [8], in experiment [9], in experiment [10], in [18] and in [11] was “inactive” each time. Further, the Potency entry in experiment [12] is “inactive”. The molecule was classed as inactive in [16].
